# Laboratory results reported in PubChem BioAssay (NCATS).
# Results filed as inconclusive are left out. Active and inactive are the calls of the source. Unless noted, calls follow the shape of the full dose curve.
# How the values were obtained:
# [1] = qHTS for Inhibitors of the Functional Ribonucleoprotein Complex (vRNP) of Lassa (LASV) Arenavirus: Viability assay - alamar blue signal for LASV Primary Screen (AID 1347083; calls by dose curve; tested in HEK293 reporter line; also: nearly all actives have a fitted effect of over 80% in size; also: potency is read from the fitted curve at half-maximal effect)
# [2] = qHTS for Inhibitors of the Functional Ribonucleoprotein Complex (vRNP) of Lymphocytic Choriomeningitis Arenaviruses (LCMV): Viability assay - alamar blue signal for LCMV Primary Screen (AID 1347085; calls by dose curve; tested in HEK293 reporter line; also: nearly all actives have a fitted effect of over 80% in size; also: potency is read from the fitted curve at half-maximal effect)
# [3] = target: Nucleoprotein (Lymphocytic choriomeningitis virus (strain Armstrong)) (UniProt P09992); experiment: qHTS for Inhibitors of the Functional Ribonucleoprotein Complex (vRNP) of Lymphocytic Choriomeningitis Arenaviruses (LCMV): LCMV Primary Screen - GLuc reporter signal (AID 1347086); also: nearly all actives have a fitted effect of over 70% in size; also: potency is read from the fitted curve at half-maximal effect; as to activity change, negative = inhibition: % is scaled to controls: 0 for no effect and ±100 for the full control effect
# Chain of Nucleoprotein (Lymphocytic choriomeningitis virus (strain Armstrong)) (P09992 whole entry, looked up): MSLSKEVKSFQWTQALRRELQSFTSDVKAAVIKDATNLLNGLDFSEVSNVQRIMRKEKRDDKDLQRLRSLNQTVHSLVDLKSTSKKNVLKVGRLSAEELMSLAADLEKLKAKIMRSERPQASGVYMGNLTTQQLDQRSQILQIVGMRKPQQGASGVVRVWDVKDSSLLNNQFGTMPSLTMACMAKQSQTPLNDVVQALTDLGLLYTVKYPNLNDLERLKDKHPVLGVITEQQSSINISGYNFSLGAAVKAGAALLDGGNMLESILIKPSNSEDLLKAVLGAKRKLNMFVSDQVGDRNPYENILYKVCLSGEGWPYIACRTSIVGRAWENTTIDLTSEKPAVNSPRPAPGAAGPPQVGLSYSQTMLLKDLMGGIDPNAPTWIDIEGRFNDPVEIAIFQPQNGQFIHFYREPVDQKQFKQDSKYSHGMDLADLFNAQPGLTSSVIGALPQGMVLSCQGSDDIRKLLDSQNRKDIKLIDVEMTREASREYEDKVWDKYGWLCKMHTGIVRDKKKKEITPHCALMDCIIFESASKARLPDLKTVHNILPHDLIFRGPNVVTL
# [4] = Primary qHTS to identify inhibitors of SARS-CoV-2 cell entry (AID 1645846); conditions: activity change, negative = inhibition: at 57.1 µM (top of the series) unless noted; also: nearly all actives have a fitted effect of over 45% in size; also: potency is read from the fitted curve at half-maximal effect
# In short: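 Inhibition of spike-mediated entry was scored in human ACE2-transfected Expi293F cells. Particles were MLV-pseudotyped with Wuhan-Hu-1 S carrying a 19-aa C-terminal deletion; signal was luciferase after two days, scaled between spike PP and fusion-protein-free PP.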
# [5] = Confirmatory qHTS to identify inhibitors of SARS-CoV-2 cell entry (AID 1645844); also: potency is read from the fitted curve at half-maximal effect; nearly all actives have a fitted effect of over 45% in size
# In short: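 Using stable human ACE2 Expi293F cells, compounds preincubated 1 hr before spike pseudoparticle infection; luciferase signal after 48 hr at 37C, 5% CO2, normalised to spike PP and no-fusion-protein PP wells.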
# [6] = VSVG counterscreen qHTS to identify inhibitors of SARS-CoV-2 cell entry (AID 1645847); also: potency is read from the fitted curve at half-maximal effect; nearly all actives have a fitted effect of over 65% in size
# In short: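 Luminescence from a luciferase reporter, normalised to bald particle and VSV-G pseudotyped particle wells, is the read-out. Cells are HEK293 expressing human ACE2, exposed to compound 1 h before a 48 h particle infection at 37 °C.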
# [7] = qHTS profiling of the MIPE4 collection as inhibitors of Plasmodium falciparum (3D7) proliferation (AID 743344; call rule not given here;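 also: scaled between DMSO vehicle wells and 0.29 µM artemisinin as full inhibition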); conditions: P. falciparum 3D7 in erythrocytes, SYBR Green DNA fluorescence, 72 h; at 28.5 µM (top of the series) unless noted
# In short: (§1)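 Parasite DNA was quantified by SYBR Green I fluorescence (ex 485, em 535 nm) after overnight lysis in saponin/Triton buffer at room temperature. Cultures at 0.3% parasitemia and 2.5% hematocrit were first exposed to compound for 72 h at 37 C; signals were normalised to artemisinin (0.29 uM) and vehicle wells.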
# [8] = qHTS profiling of the MIPE4 collection as inhibitors of Plasmodium falciparum (DD2) proliferation (AID 743345; call rule not given here); conditions: P. falciparum Dd2 in erythrocytes, SYBR Green DNA, 72 h; at 28.5 µM (top of the series) unless noted
# In short: as §1
# [9] = qHTS profiling of the MIPE4 collection as inhibitors of Plasmodium falciparum (DD2) proliferation (Rep 2) (AID 743346; call rule not given here); conditions: P. falciparum Dd2 in erythrocytes, SYBR Green DNA, 72 h; at 28.5 µM (top of the series) unless noted
# In short: as §1
# [10] = Cytotoxicity counterscreen for inhibitors of SARS-CoV-2 cell entry (AID 1645845); also: nearly all actives have a fitted effect of over 50% in size; also: potency is read from the fitted curve at half-maximal effect
# In short: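 After a 15 min room-temperature ATPLite 1step step, luminescence reflected ATP remaining in HEK293-ACE2 cells exposed to compound for 1 h plus 48 h at 37 C, with percent activity set by cell and no-cell controls.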
# [11] = Confirmatory qHTS for VERO E6 Cytotoxicity Assay: Counterscreen for SARS-CoV-2 CPE Assay (AID 1508605); also: potency is read from the fitted curve at half-maximal effect; nearly all actives have a fitted effect of over 60% in size
# [12] = Confirmatory qHTS for activators (rescue) of SARS-CoV-2 Cytopathic Effect (CPE) (AID 1508606); also: 0% is about no effect; nearly all actives have a fitted effect of over 70% in size
# [13] = Inducers of the Endoplasmic Reticulum Stress Response (ERSR) in human glioma: Validation (AID 504836; active = well fitted curve in the direction sought with a large enough effect; also: 0% is about no effect)
# In short: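 Stably transfected U87-MG human glioma cells carrying a GRP78-based luminescent sensor were seeded at 1000 cells/well, pin-dosed with compounds and incubated 16 h. Luciferase reagent was then added, and end-point luminescence was read after 10 min at room temperature.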
# [14] = Validation screen for inhibitors of Lassa infection (AID 463096); also: % is scaled to controls: 0 for no effect and ±100 for the full control effect
# [15] = Primary qHTS for Huh7 cytotoxicity: counterscreen for inhibitors of MERS-S pseudotyped particle cell entry (AID 1479147); conditions: outcome: dose series up to 57.1 µM unless noted
# [16] = Primary qHTS for inhibitors of MERS-S pseudo-typed particle cell entry (AID 1479149); also: nearly all actives have a fitted effect of over 60% in size; as to activity change, negative = inhibition: % is scaled to controls: 0 for no effect and ±100 for the full control effect
# [17] = Primary qHTS for Vero E6 cytotoxicity: counterscreen for inhibitors of SARS-S pseudo-typed particle cell entry (AID 1479150); conditions: outcome: dose series up to 57.1 µM unless noted
# [18] = Primary qHTS for inhibitors of SARS-S pseudo-typed particle cell entry (AID 1479145); also: nearly all actives have a fitted effect of over 45% in size
smiles,measurement,setting,value
CCCCCCOC(=O)N=C(N)c1ccc(NCc2nc3cc(C(=O)N(CCC(=O)OCC)c4ccccn4)ccc3n2C)cc1,Potency,[1],inactive
same,Potency,[2],inactive
same,Potency,[3],inactive
Cn1cc(CNCC2CCN(c3ncc(C(=O)NO)cn3)CC2)c2ccccc21,Potency,[1],0.685 µM (active)
same,Potency,[2],0.485 µM (active)
same,Potency,[3],1.53 µM (active)
same,Potency,[4],inactive
C=CC(=O)Nc1cccc(Oc2nc(Nc3ccc(N4CCN(C)CC4)cc3)ncc2Cl)c1,Potency,[1],2.73 µM (active)
same,Potency,[2],1.72 µM (active)
same,Potency,[3],inactive
O=C(Nc1ncc(-c2cc(C(F)F)nn2-c2c(Cl)cccc2Cl)s1)C1CC1,Potency,[1],0.968 µM (active)
same,Potency,[2],1.09 µM (active)
same,Potency,[3],3.85 µM (active)
same,Potency,[5],0.541 µM (active)
same,Potency,[6],1.36 µM (active)
COc1cc([C@@H]2c3cc4c(cc3[C@H](O)[C@H]3COC(=O)[C@@H]23)OCO4)cc(OC)c1OC,"parasite growth, % of DMSO control",[7],52.9%
same,"parasite growth remaining, % of DMSO control (lower = more inhibition)",[8],78.3%
same,Potency,[1],0.193 µM (active)
same,Potency,[2],0.344 µM (active)
same,Potency,[3],1.09 µM (active)
same,Potency,[5],12.1 µM (active)
same,Potency,[4],1.26 µM (active)
same,Potency,[6],1.71 µM (active)
CC[C@H](CC[C@@H](C)[C@H]1CC[C@H]2[C@@H]3CC=C4C[C@@H](O)CC[C@]4(C)[C@@H]3CC[C@]12C)C(C)C,"parasite growth, % of DMSO control",[7],94%
same,"parasite growth remaining, % of DMSO control (lower = more inhibition)",[8],101%
same,"parasite growth, % of control (lower = inhibition)",[9],179%
same,Potency,[1],8.63 µM (active)
same,Potency,[2],2.43 µM (active)
O=C(Nc1cn[nH]c1-c1nc2ccc(CN3CCOCC3)cc2[nH]1)NC1CC1,Potency,[1],7.69 µM (active)
same,Potency,[2],1.93 µM (active)
same,Potency,[10],15.8 µM (active)
same,"activity change, negative = inhibition",[4],-95.5%
c1cncc(CN2CCC(n3ncc4c(N5CCOCC5)nc(-c5ccc6[nH]ccc6c5)nc43)CC2)c1,Potency,[1],1.22 µM (active)
same,Potency,[2],2.43 µM (active)
same,Potency,[11],2.51 µM (active)
same,Potency,[12],inactive
CCN(CC)Cc1ccc2cc(COC(=O)Nc3ccc(C(=O)NO)cc3)ccc2c1,Potency,[1],15.3 µM (active)
same,Potency,[2],6.85 µM (active)
same,Potency,[10],10 µM (active)
Nc1nc(N)c(N=O)c(OCC2CCCCC2)n1,outcome,[13],inactive
same,Potency,[1],15.3 µM (active)
same,Potency,[2],21.7 µM (active)
same,Potency,[10],inactive
same,"activity change, negative = inhibition",[4],-7.15%
COc1ccc(-c2nc(N3CCOCC3)c3sc(CN(C)c4ncc(C(=O)NO)cn4)cc3n2)cn1,Potency,[1],0.193 µM (active)
same,Potency,[2],0.122 µM (active)
same,Potency,[4],inactive
COc1cc(/C=C(\C#N)C(=O)Nc2nnc(C(F)(F)F)s2)ccc1OCc1ccc(C(F)(F)F)cc1C(F)(F)F,Potency,[1],inactive
same,Potency,[2],inactive
same,Potency,[10],inactive
same,Potency,[4],inactive
CC(C)Oc1ccc(C(=O)N[C@H](CNC(=O)CN(C)C)Cc2ccc(-c3cn4cccc([C@H](C)O)c4n3)cc2)cc1Cl,Potency,[1],1.93 µM (active)
same,Potency,[2],0.968 µM (active)
same,Potency,[10],inactive
CN1CCN2c3ccccc3Cc3ccccc3C2C1 (stereo not given),Potency,[14],inactive
same,outcome,[13],inactive
same,Potency,[1],inactive
same,Potency,[2],inactive
same,outcome,[15],inactive
same,Potency,[16],inactive
same,outcome,[17],inactive
same,Potency,[10],inactive
C[C@H](NCc1ccc(OCc2cccc(F)c2)cc1)C(N)=O,Potency,[1],21.7 µM (active)
same,Potency,[2],38.5 µM (active)
same,Potency,[18],inactive
same,outcome,[15],inactive
same,Potency,[16],inactive
same,outcome,[17],inactive
same,Potency,[10],inactive
same,Potency,[4],inactive
Cc1c(C(N)=O)cc([N+](=O)[O-])cc1[N+](=O)[O-],Potency,[1],inactive
same,Potency,[2],inactive
same,Potency,[18],inactive
same,outcome,[15],inactive
same,Potency,[16],inactive
same,outcome,[17],inactive
same,Potency,[10],inactive
same,Potency,[4],inactive
Cc1cc(C(=O)NOCCO)c(Nc2ccc(I)cc2F)n(C)c1=O,Potency,[1],6.85 µM (active)
same,Potency,[2],0.863 µM (active)
same,Potency,[10],inactive
same,"activity change, negative = inhibition",[4],-17.4%
C[C@@H]1COC(Nc2ccc3ncnc(Nc4ccc(OCc5nccs5)c(Cl)c4)c3c2)=N1,Potency,[1],1.53 µM (active)
same,Potency,[3],1.22 µM (active)
CN(C)Cc1c(C(=O)NCCOc2ccc(C(=O)NO)cc2)oc2ccccc12,Potency,[1],2.43 µM (active)
same,Potency,[2],1.37 µM (active)
same,Potency,[4],inactive
CC(=O)OCC(=O)[C@@]12OC(C)(C)O[C@@H]1C[C@H]1[C@@H]3C[C@H](F)C4=CC(=O)C=C[C@]4(C)[C@@]3(F)[C@@H](O)C[C@@]12C,Potency,[1],inactive
same,Potency,[2],inactive
same,Potency,[18],inactive
same,outcome,[15],inactive
same,Potency,[16],inactive
same,outcome,[17],inactive
same,Potency,[4],inactive
COc1cc2ncnc(Nc3cc(Br)c(O)c(Br)c3)c2cc1OC,Potency,[1],0.611 µM (active)
same,Potency,[2],0.0544 µM (active)
same,Potency,[10],inactive
Cc1nc2c([nH]1)CCN(C(=O)c1ccc(NC(=O)c3ccccc3-c3ccccc3)cc1)c1ccccc1-2,Potency,[1],inactive
same,Potency,[2],inactive
same,outcome,[15],inactive
same,outcome,[17],inactive
same,Potency,[10],inactive
COc1ccc(F)c(F)c1C(=O)c1cnc(NC2CCN(S(C)(=O)=O)CC2)nc1N,Potency,[1],2.73 µM (active)
same,Potency,[2],6.11 µM (active)
same,Potency,[5],0.0681 µM (active)
same,"activity change, negative = inhibition",[4],-92.2%
same,Potency,[6],0.0681 µM (active)
Cc1cnc(NC(=O)Nc2cc(Br)c(C)cc2OC[C@@H]2CNCCO2)cn1,Potency,[1],2.43 µM (active)
same,Potency,[2],10.9 µM (active)
same,Potency,[4],10 µM (active)
CNC(=O)c1ccc(Nc2cc(Nc3ccccc3S(=O)(=O)C(C)C)c3cc[nH]c3n2)nc1,Potency,[1],8.63 µM (active)
same,Potency,[3],27.3 µM (active)
CN(C)c1ccc(C(=O)NCCCCCCC(=O)NO)cc1,Potency,[1],4.85 µM (active)
same,Potency,[2],1.53 µM (active)
same,Potency,[4],inactive
